{"source": "PubChem BioAssay (NCATS)", "note": "Inconclusive results are not listed.", "data": [{"experiment": "qHTS for identification of novel therapeutic agents for treatment of microphthalmiaassociated transcription factor (MiT) renal cell carcinoma (RCC) (AID 1963991)", "details": "TFE3-RCC viability, CellTiter-Glo, 48 h; measured here: UOK124 Z-AUC; stronger effect = lower value", "procedure,_shortened": "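Three TFE3-fusion RCC lines (UOK109, UOK124, UOK145), 500 cells/well in complete medium, were treated with MIPE 4.0 compounds for 48 hours at 37 C. Viability was by CellTiter-Glo luminescence, normalized to DMSO (100%) and empty wells (0%); curves fitted over 11 concentrations.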", "values": [{"smiles": "Cc1c(C)c2c(c(C)c1O)CCC(C)(COc1ccc(CC3SC(=O)NC3=O)cc1)O2", "note": "(stereo not drawn)", "z-score": 0.103}, {"smiles": "N[C@@H]1CONC1=O", "z-score": 0.295}, {"smiles": "CC(C[N+](C)(C)C)OC(N)=O", "note": "(stereo not drawn)", "z-score": 0.666}, {"smiles": "O=C(C1CC1)N1CC[C@@H](Cn2c(-c3ccc(-c4ccc5occc5c4)cc3)nc3cnccc32)C1", "z-score": 0.377}, {"smiles": "Cc1n[nH]c(C)c1Cc1sc2c(c1C(=O)N1C[C@H](O)CO1)c(=O)n(C)c(=O)n2CC(C)C", "z-score": 0.656}, {"smiles": "CCN(CC)CCCC(C)Nc1nc(C)cc(Nc2ccc3nc(C)cc(N)c3c2)n1", "note": "(stereo not drawn)", "z-score": 0.864}, {"smiles": "CC[C@@H](C)[C@H](NC(=O)[C@H](CC1CCCCC1)NC(=O)c1ccno1)C(=O)N1CCC2(CCc3ccccc32)CC1", "z-score": 0.261}, {"smiles": "Cc1cnc(NC(=O)C2=C(O)c3ccccc3S(=O)(=O)N2C)s1", "z-score": 0.223}, {"smiles": "C1COC(NC(C2CC2)C2CC2)=N1", "z-score": 0.218}, {"smiles": "O=NN(CCCl)C(=O)NCCCl", "z-score": 1.48}, {"smiles": "C#Cc1cccc(Nc2ncnc3cc(OCCOC)c(OCCOC)cc23)c1", "z-score": -1.06}, {"smiles": "CC(c1cc2ccccc2s1)N(O)C(N)=O", "note": "(stereo not drawn)", "z-score": 0.701}, {"smiles": "COc1nc(-c2ccc3c(c2)OCO3)n(-c2ccc(NC(=O)CSc3ccccc3)cc2)n1", "z-score": 0.0138}, {"smiles": "NC(=O)C1CCCc2c1[nH]c1ccc(Cl)cc21", "note": "(stereo not drawn)", "z-score": 0.823}, {"smiles": "COc1ccc(CC2=NN3C([C@@H](CCc4ccccc4)[C@@H](C)O)=NC(C)C3C(=O)N2)cc1OC", "note": "(stereo partly drawn)", "z-score": 0.967}, {"smiles": "NC(=O)c1ccc(I)c([N+](=O)[O-])c1", "z-score": 0.616}, {"smiles": "Oc1cccc(-c2nc(N3CCOCC3)c3oc4ncccc4c3n2)c1", "z-score": -1.8}, {"smiles": "CCCCNc1cc(C(=O)O)cc(S(N)(=O)=O)c1Oc1ccccc1", "z-score": 0.679}]}]}
